Source: PubChem BioAssay AID1578 (Sanford-Burnham Center for Chemical Genomics, 2009)
Hit rate of the full screen: of about 290,000 compounds, about 3,000 (1%) were called active. This is one part of a sample in which actives are shown more often than they occur. Unmarked numbers belong to inactive results. Cut-off read from the data, not from the text of the source: active = inhibition mostly above about 36% (no sharp cut-off); inactive = mostly below about 34%.

Experiment: inhibition of NOD1-driven NF-kB reporter – cell-based, luminescence, uHTS, primary screen (AID 1578);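 note: HEK-293T reporter cells stimulated with the NOD1 agonist gamma-tri-DAP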
Settings: NOD1-driven NF-kB luciferase reporter cells, at 4 µM, hits give high values

Which inhibition does the source give for `Cc1ccc(OCc2cc(C(=O)NCc3cc(F)ccc3C)no2)cn1` here?
The inhibition was -13.5%.

Which inhibition does the source give for `Cc1cc(C(=O)COC(=O)c2ccco2)c(C)n1Cc1ccco1` here?
Its inhibition is 45.8% (active).

With `COC(=O)CN1C(=S)N(c2ccc(Cl)cc2)C(=O)C1CC(=O)Nc1ccccc1` (stereo unspecified) as the compound, how does the inhibition read?
Its inhibition is -29.4%.

For `Cc1cc(C)n(C(=O)/C(C#N)=C/N(C)C)n1`, which inhibition is on record?
The inhibition was -47.6%.

With `Cc1cc(NC(=O)c2cccnc2)ccc1NC(=O)c1ccco1` as the compound, how does the inhibition read?
Its inhibition is -65.2%.

With `Cc1cc2c3c(c1)C1(C(=O)N3C(C)(C)CC2C)C(C#N)=C(N)OC2=C1C(=O)CC(C)(C)C2` (stereo unspecified) as the compound, how does the inhibition read?
Its inhibition is -22.2%.

Which inhibition does the source give for `Cc1ccc(C(=O)OC/C(O)=C(\C#N)c2nc3ccccc3[nH]2)cc1S(=O)(=O)N1CCOCC1` here?
Its inhibition is 20.1%.

With `Nc1nnc(/C=C/c2ccccc2)s1` as the compound, how does the inhibition read?
Its inhibition is -41.9%.

With `CC(C)C(NS(=O)(=O)c1cccc2nsnc12)C(=O)NC1CCCCC1` (stereo unspecified) as the compound, how does the inhibition read?
Its inhibition is -5.2%.

With `Cc1cccc(CCNC(=O)CNS(=O)(=O)c2ccc3nc(C)sc3c2)c1` as the compound, how does the inhibition read?
The inhibition was 12.4%.

For `CCOC(=O)N1CCC(Nc2c(Nc3cccc(CC)c3)c(=O)c2=O)CC1`, which inhibition is on record?
Its inhibition is 18.1%.

With `CC(=O)/C(N=Nc1cccc(C(F)(F)F)c1)=C(\C)O` as the compound, how does the inhibition read?
The inhibition was -26.4%.

For `COc1ccc2[nH]c3c(N4CCN(Cc5ccc6c(c5)OCO6)CC4)ncnc3c2c1`, which inhibition is on record?
The inhibition was 23.1%.

Which inhibition does the source give for `CN(C)C(=O)c1cc(F)ccc1Sc1cc(Cl)ccc1Cl` here?
The inhibition was -6.9%.

For `COc1cccc(C(=O)NCCCNC(=O)c2cccc(OC)c2)c1`, which inhibition is on record?
Its inhibition is -4.9%.

For `Cc1ccc(C)c(N2CCN(C(=O)CCS(=O)(=O)c3cccc4nonc34)CC2)c1`, which inhibition is on record?
The inhibition was 1.8%.

Which inhibition does the source give for `CCN(CCCNC(=O)CN1C(=O)COc2ccccc21)c1cccc(C)c1` here?
The inhibition was 14.9%.

For `Cc1ccccc1NC1=CC(=O)CC(C)(C)C1`, which inhibition is on record?
Its inhibition is 1.1%.

Which inhibition does the source give for `Cc1cc(Sc2nnc(/N=C/N(C)C)s2)c2ccccc2n1` here?
The inhibition was 46.4% (active).

For `O=C(O)c1ccc2c(c1)ncn2C1CCCCC1`, which inhibition is on record?
The inhibition was -10.3%.

Which inhibition does the source give for `O=c1[nH]c(CSc2ncnc3sc(-c4ccccc4)cc23)nc2ccccc12` here?
The inhibition was 6.6%.

Which inhibition does the source give for `COc1ccc(NC(=O)NC2(C(=O)N3CCCCCC3)CCCCC2)cc1` here?
The inhibition was -9.8%.

For `COc1ccc(S(=O)(=O)Nc2cccc(S(=O)(=O)N3CCCCCC3)c2)cc1`, which inhibition is on record?
Its inhibition is -27%.

Which inhibition does the source give for `CN(C)c1ccc(-n2cccc2/C=C/[N+](=O)[O-])cc1` here?
The inhibition was -0.1%.

For `O=c1c2[nH]c3ccc(F)cc3c2ncn1CCN1CCOCC1`, which inhibition is on record?
Its inhibition is -10.5%.

Which inhibition does the source give for `CCOC(=O)C1CCN(C(=O)CSCc2nc(-c3ccc(OCC)cc3)oc2C)CC1` here?
Its inhibition is -2.1%.

With `CCSc1nnc(NC(=O)c2ccc(Br)s2)s1` as the compound, how does the inhibition read?
The inhibition was -37.5%.

Which inhibition does the source give for `COc1ccc(C(CNC(=O)COc2ccc(C)c(C)c2)N2CCCCC2)cc1` (stereo unspecified) here?
Its inhibition is 10.5%.

Which inhibition does the source give for `Oc1ccc(Br)cc1-c1ccnn1-c1ccccc1` here?
Its inhibition is 82.1% (active).

With `Cc1ccc(N2CN=c3s/c(=C\c4cccnc4)c(=O)n3C2)cc1` as the compound, how does the inhibition read?
Its inhibition is 84.1% (active).

With `Cc1cccc(C)c1OCc1nnc(SCC(=O)Nc2ccc(N3CCOCC3)cc2)o1` as the compound, how does the inhibition read?
Its inhibition is 17.6%.

With `COc1cc(/C=C(/C(=O)c2cccs2)c2nc3ccccc3[nH]2)cc(OC)c1O` as the compound, how does the inhibition read?
The inhibition was 98.8% (active).

Which inhibition does the source give for `CCOC(=O)C(C)n1nc(-c2ccccc2)c2ccccc2c1=O` (stereo unspecified) here?
The inhibition was 36.3% (active).

With `Cn1ncc2c(NNC(=O)c3ccc(O)cc3)ncnc21` as the compound, how does the inhibition read?
Its inhibition is -28%.

Which inhibition does the source give for `O=C(O)/C=C/c1ccccc1[N+](=O)[O-]` here?
Its inhibition is 2.2%.

For `CCC/C(C)=C/c1ccc(CC)cn1`, which inhibition is on record?
The inhibition was 12.7%.

With `CC(C)(C)n1cc(S(=O)(=O)c2ccccc2)[nH]c1=O` as the compound, how does the inhibition read?
The inhibition was -26.3%.

For `Cc1ccc2nc(SCc3ccccc3)c(C=O)c(=O)n2c1`, which inhibition is on record?
Its inhibition is -41.8%.

For `O=C(NCCN1C(=O)S/C(=C\c2ccc(F)cc2)C1=O)c1cccc(S(=O)(=O)N2CCOCC2)c1`, which inhibition is on record?
The inhibition was 21.8%.

For `Nc1c(CO)nnn1-c1ccccc1`, which inhibition is on record?
Its inhibition is 68.7% (active).

With `COc1ccc2c(CSc3nnc(-c4cccnc4)n3-c3ccccc3F)cc(=O)oc2c1` as the compound, how does the inhibition read?
The inhibition was -12.1%.

For `Nc1c(S(=O)(=O)O)cc(NC(=O)c2ccccc2)c2c1C(=O)c1ccccc1C2=O`, which inhibition is on record?
The inhibition was 11.8%.

With `CCN(CC)S(=O)(=O)c1ccc(N=Cc2c(C)c(C#N)c(=O)n(C)c2O)cc1` as the compound, how does the inhibition read?
The inhibition was -9.8%.

Which inhibition does the source give for `C[n+]1c(/C=C/c2ccc(O)cc2)ccc2ccccc21` here?
Its inhibition is -15.4%.

Which inhibition does the source give for `COCCCNC(=S)Nc1cc2oc3ccccc3c2cc1OC` here?
The inhibition was 5.2%.

Which inhibition does the source give for `CCC1Oc2ccc(C)cc2N(CC(=O)N(Cc2cccnc2)Cc2ccc(C)o2)C1=O` (stereo unspecified) here?
The inhibition was -12.7%.

For `CCCCCC1=NN2C(=O)CC(=O)N=C2S1`, which inhibition is on record?
The inhibition was 11.6%.

With `COc1ccc2sc3ccccc3c(=O)c2c1` as the compound, how does the inhibition read?
Its inhibition is -32.1%.

With `CCc1ccccc1NC(=O)CCc1c(C)nn(-c2ccc(N3CCOCC3)nn2)c1C` as the compound, how does the inhibition read?
The inhibition was 20.1%.

For `O=C(NC1CCCc2c1cnn2-c1ccccc1F)c1ccccn1` (stereo unspecified), which inhibition is on record?
Its inhibition is 20.6%.

For `Cc1cc(C)n2nc(C(=O)N3CCN(c4ccc([N+](=O)[O-])cc4)CC3)nc2n1`, which inhibition is on record?
The inhibition was -21.8%.

With `Cc1ccc(CN2C3CCCC2CC(NC(=O)c2ccc(F)cc2)C3)cc1` (stereo unspecified) as the compound, how does the inhibition read?
Its inhibition is -0.1%.

For `COc1cc(CNCc2cc(OC)ccc2OC)cc(OC)c1`, which inhibition is on record?
Its inhibition is -5.3%.

With `COc1ccc(/C=C/c2cc(C(F)(F)F)[nH]c(=O)n2)cc1OC` as the compound, how does the inhibition read?
The inhibition was 44.3%.

Which inhibition does the source give for `CC(C)N1CCC(N2CCN(Cc3nc4ccccc4s3)CC2CCO)CC1` (stereo unspecified) here?
Its inhibition is -1.8%.

Which inhibition does the source give for `Cc1cccc(/C=C2\CCC(=C3SCCCS3)C2=O)c1` here?
The inhibition was 21.6%.

With `CCCC1S/C(=N/N=C/c2ccc(C)cc2)N(Cc2ccc(OC)cc2)C1=O` (stereo unspecified) as the compound, how does the inhibition read?
The inhibition was 39.2%.

With `Cc1ccccc1C(=O)N/N=C/c1ccc([N+](=O)[O-])s1` as the compound, how does the inhibition read?
The inhibition was 11%.

With `CC1=C(C(=O)OCc2ccccc2)C(c2ccccc2Cl)NC(=O)N1CCCC(=O)O` (stereo unspecified) as the compound, how does the inhibition read?
The inhibition was 17.1%.

For `O=C(CCCc1ccccc1)c1ccc2c(c1)OCCO2`, which inhibition is on record?
Its inhibition is 54.9% (active).

With `Cc1ccc(NC(=O)CCNC(=O)c2ccco2)cc1Cl` as the compound, how does the inhibition read?
Its inhibition is -23.6%.
